# Source: PubChem BioAssay (National Center for Advancing Translational Sciences (NCATS))
# In the library only some 2.9% were active in any assay of this set; here they are far more common.
# LDHA inh – qHTS assay for inhibitors of human lactate dehydrogenase. L-lactate dehydrogenase A chain (Homo sapiens), P00338. AID 1347041, 2019. 480,000 compounds, 0.15% hits. activity change, % (values are at about 110 or 230 µM). purified LDHA, NADH/diaphorase-resazurin fluorescence; active compounds read low; in the data active = activity change below about -30%; inconclusive = mostly about -25% to -30%
#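 Resorufin fluorescence (ex540/em590), read at 0 and 20 min after diaphorase/resazurin addition, reports the NADH left after a 5 min room-temperature reaction of 2 nM human LDH5 with 0.06 mM NADH and 0.2 mM pyruvate.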
# GLP-1R inv ag – qHTS of GLP-1 Receptor Inverse Agonists (Inhibition Mode); AID 624417, 2012; Potency, µM (highest dose often 38.3 µM), usual class: inhibitors; 410,000 compounds, 1.6% hits; Glucagon-like peptide 1 receptor (Homo sapiens), P43220; HEK293 GLP-1R CRE-luciferase, luminescence, 24 h; GLP-1R form is constitutively active; note: nearly all actives have a fitted effect of over 55% in size
# Target sequence (P43220 whole entry, looked up): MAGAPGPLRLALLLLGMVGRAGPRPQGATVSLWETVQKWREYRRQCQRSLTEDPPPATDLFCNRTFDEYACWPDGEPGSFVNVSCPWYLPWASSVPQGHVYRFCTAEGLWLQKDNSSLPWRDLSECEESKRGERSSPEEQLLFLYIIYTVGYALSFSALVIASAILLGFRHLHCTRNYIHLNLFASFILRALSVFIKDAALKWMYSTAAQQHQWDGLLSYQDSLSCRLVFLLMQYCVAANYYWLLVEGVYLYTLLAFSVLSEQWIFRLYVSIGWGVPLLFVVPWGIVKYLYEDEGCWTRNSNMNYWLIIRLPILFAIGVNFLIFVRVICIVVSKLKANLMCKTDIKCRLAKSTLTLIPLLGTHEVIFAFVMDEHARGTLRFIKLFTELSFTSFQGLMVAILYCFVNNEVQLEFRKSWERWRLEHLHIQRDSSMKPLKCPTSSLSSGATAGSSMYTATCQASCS
#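 qHTS in 1536-well format: reporter HEK293 cells expressing constitutive GLP-1R activity in DMEM + 10% Nu serum, 24 hr with compounds at 37 deg C, luminescence read after 12 min with detection reagent.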
# GLP1R ag – qHTS of GLP-1 Receptor Agonists | Potency, µM (top dose mostly 45.6 µM), hits mostly activators | Glucagon-like peptide 1 receptor (Homo sapiens), P43220 | HEK293 GLP-1R CRE-luciferase, luminescence, 4-6 h; cells express a hypersensitive GLP-1R form | 380,000 compounds, 0.007% hits
# p53 reactivator – qHTS assay for re-activators of p53 using a Luc reporter | H1299 p53-A138V BP100-luciferase reporter, luminescence, 24 h | Potency, µM (series often up to 92.2 µM), usual class: activators | 320,000 compounds, 0.063% hits; note: nearly all actives have a fitted effect of over 45% in size
#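 H1299 (p53-null), stable ts p53-A138V + BP100-Luc; 1000 cells/well, Opti-MEM/10% FBS; cpd 4 pt, 1:5; 24 h, 37 deg C, 5% CO2; detection reagent 10 min RT; luminescence.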
# GLP1R cytotox – qHTS of GLP-1 Receptor Inverse Agonists: Cytotox Screen. 410,000 compounds, 0.13% hits. HEK293 cAMP-luciferase reporter cells, luminescence, 24 h. Potency, µM (series often up to 38.3 µM), usual class: inhibitors;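 note: loss of luciferase light is scored as toxicity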
#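 To flag toxic compounds, the library was rerun on cells for 24 hr at 37 deg C and 5% CO2. Viability-linked luminescence was captured 12 min after adding luciferase detection reagent.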
# ClpP mod – qHTS Assay for Activators of ClpP; ATP-dependent Clp protease proteolytic subunit (Bacillus subtilis (strain 168)), P80244; purified B. subtilis ClpP, FRET peptide cleavage, 20 min; Potency, µM (highest dose often 57.5 µM); 340,000 compounds, 1.9% hits; AID 651965, 2013; active = well fitted falling curve with a large enough effect; inconclusive = small, poorly fitted or top-dose-only effect; inactive = no such curve, though single readings can be large or run the other way; note: the source files actives as falling curves though it sought activators and does not explain the sign; nearly all actives have a fitted effect of over 65% in size
# Target sequence (P80244 whole entry, looked up): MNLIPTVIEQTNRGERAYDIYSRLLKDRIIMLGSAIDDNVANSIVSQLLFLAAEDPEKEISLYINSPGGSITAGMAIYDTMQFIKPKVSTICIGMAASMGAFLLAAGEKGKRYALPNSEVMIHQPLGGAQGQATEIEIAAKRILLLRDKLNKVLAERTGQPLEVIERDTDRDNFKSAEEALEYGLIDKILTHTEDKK
#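 ClpP 10 microg/mL final, pH 8 Tris/KCl buffer with BSA, glycerol, Tween-20; compound pinned in; FRET-FV substrate; RT 20 min; Ex320/Em430; ΔFRET vs ADEP 5.8 microM, DMSO, no enzyme.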
# A number is an active result; i = inactive; ? = inconclusive; nt = no result shown; [ ] = dose if it differs, or a comment. Unless noted, calls come from the whole dose curve; as a rule, active = well fitted curve in the direction sought with a large enough effect; inconclusive = small, poorly fitted or top-dose-only effect, or another doubt; inactive = no such curve, though single readings can be large; an effect the other way counts as inactive or inconclusive.
SMILES,LDHA inh,GLP-1R inv ag,GLP1R ag,p53 reactivator,GLP1R cytotox,ClpP mod
CCOC(=O)C1C(=O)C=C(c2ccc(C)cc2)CC1c1ccc([N+](=O)[O-])cc1 (configuration not stated),i,10µM,i,i,i,i
COc1ccc(NC(=O)c2c(N)c(C(=O)c3ccc(C)cc3)n3ccccc23)cc1OC,i,i,nt,nt,i,i
COc1ccc(CCn2c(N)cc(=O)[nH]c2=S)cc1OC,i,i,10µM,i,i,i
CCOc1ccc(CCNC(=O)CSc2cc(=O)n(CC)c3ccccc23)cc1OCC,i,i,i,i,i,31.6µM
Cc1ccc(N2C(=O)N(CC(=O)Nc3ccc(F)c(F)c3)C(=O)C2C)cc1 (configuration not stated),i,?,i,i,i,i
O=C(Cn1cnc2c(OCc3ccccc3)ncnc21)NCCCN1CCCC1=O,i,i,i,i,i,i
Cc1cc(=O)[nH]c2c1c(C)nn2C(C)(C)C,i,i,i,i,i,nt
Cc1cc(/C=C2/C(=O)NN(c3ccccc3)C2=O)c(C)n1-c1cccc(O)c1,i,?,i,nt,?,nt
CCn1nnc(NC(=S)NC(=O)c2ccc(-c3cccc(Cl)c3)o2)n1,i,i,i,i,5µM,nt
COc1ccc(OCc2ccc(-c3nc(C#N)c(N4CCN(C)CC4)o3)o2)cc1,i,i,nt,nt,i,28µM
COc1cccc(NC(=O)CN(C)C(=O)Cc2cccc3ccccc23)c1,i,?,i,i,i,i
CS(=O)(=O)c1cccc(NC(=O)C2CC2)c1,i,i,i,i,i,nt
CC(C)c1onc(C(=O)N2CCN(c3ccccc3)CC2)c1[N+](=O)[O-],i,i,i,i,i,i
CCN1CCN(S(=O)(=O)c2ccc(Cl)c(C(=O)Nc3ccccc3N3CCCC3)c2)CC1,i,?,i,i,i,i
COc1ccc(CNC(=O)CC23CC4CC(CC(C4)C2)C3)cc1,i,?,i,i,i,nt
Cc1ccc(NC(=O)c2ccc(-c3nn(C)c(=O)c4ccccc34)cc2)cc1,i,i,i,i,i,i
COC(=O)c1ccc(-c2sc3nc(N4CCOCC4)c4c(c3c2N)CCCC4)o1,i,i,i,i,i,i
Cc1c(C#N)c(=O)oc2ccc3ccccc3c12,i,i,i,i,i,7.9µM
Clc1ccc(C2Nc3cccc4cccc(c34)N2)cc1,i,i,i,nt,i,nt
CCCOc1ccc(-c2nc(C#N)c(N3CCc4ccccc4C3)o2)cc1,i,i,i,i,i,16µM
CN(Cc1cnc2nc(N)nc(N)c2n1)c1ccc(C(=O)NC(CCC(=O)O)C(=O)O)cc1 (configuration not stated),i,?,i,nt,i,16µM
CCO[C@@H]1OC(C(=O)N2CCN(Cc3ccc4c(c3)OCO4)CC2)=C[C@H](C2CCCCC2)[C@H]1CCCO,i,11µM,i,i,i,i
COc1ccc2c3c(c(=O)oc2c1OCC(=O)O)CCCC3,i,i,i,i,i,20µM
CC(C)NC(=O)COc1coc(CN2CCN(c3cccc(Cl)c3)CC2)cc1=O,i,i,i,i,i,i
Nc1ncnc2c1C1(CCCCC1)Cc1ccccc1-2,i,?,i,i,i,16µM
SMILES,LDHA inh,GLP-1R inv ag,GLP1R ag,p53 reactivator,GLP1R cytotox,ClpP mod
COc1ccc(-c2coc3c(C(=O)NCc4ccco4)cccc23)c(C)c1,i,4.5µM,i,nt,i,?
CCCN(CCC)c1nc(-c2ccccc2F)nc2ccccc12,i,i,nt,nt,i,i
CCCOc1cccc(NC(=O)OC2CCN(C)CC2)c1,i,i,i,i,i,25µM
Cc1c(NP(=O)(c2ccc(Br)cc2)c2ccc(Br)cc2)c(=O)n(-c2ccccc2)n1C,i,11.2µM,i,i,i,nt
CCOC(=O)[C@H]1[C@H]2COc3ccc(OC)cc3[C@@H]2N2C(=O)CN(Cc3ccc(F)cc3)C(=O)[C@@]12C,i,i,i,i,i,i
CC(=O)Oc1ccc(C(=O)Nc2ccc3c(c2)OCCO3)cc1,i,?,i,i,i,i
COc1ccc(S(=O)(=O)N2CCOc3ccccc32)cc1,i,3.5µM,i,i,?,i
COc1ccc(NC(C)C(=O)N/N=C/c2ccc([N+](=O)[O-])s2)cc1 (configuration not stated),i,i[7.66 µM],i,i,i[7.66 µM],nt
CCCCOc1ccc(C2OC34CCCCC3C(C#N)(C#N)C2(C#N)C(=N)O4)cc1 (configuration not stated),i,i,i,i,i,i
Nc1ccc(O)cc1C(=O)OCC(=O)c1ccc(C2CCCCC2)cc1,i,?,i,?,i[1.53 µM],i
CC(C(=O)N(C)Cc1ccccc1)N1CCN(C/C=C/c2ccccc2)CC1 (configuration not stated),-31,i,i,i,i,nt
O=C(Nc1ccnn1C1CCN(CCCC2CCCC2)CC1)c1ccccc1Cl,i,10µM,i,i,i,i
COc1ccc(C2N(Cc3ccccc3)CC(=O)N2/N=C(\C)c2ccccc2)cc1 (configuration not stated),i,i,i,i,i,15.8µM
C=CCc1cccc(/C=N/NC(=O)CNc2ccccc2)c1O,i,3.5µM,i,nt,?,i
N#Cc1ccc(Oc2ccc(C(=O)OCC(=O)c3ccccc3)cc2)cc1,i,nt,nt,nt,nt,nt
COCCn1c(NC(=S)NC(=O)C2CC2)cc(=O)[nH]c1=O,i,i[0.307 µM],i,i,i[0.307 µM],i
COC(=O)c1cc(COc2ccc3c4c(c(=O)oc3c2)CCCC4)c(C)o1,i,?,i,i,i,i
CCOC(=O)Cc1ccc(NC(=O)c2ccc(C(C)(C)C)cc2)cc1,i,5.01µM,i,i,i,i
CC(C)CC1NC(=S)N(Cc2ccccc2)C1=O (configuration not stated),i,2.8µM,i,i,i,i
Nc1ccccc1OCCOCCOc1ccccc1N,i,?,i,i,i,22µM
CN1CCCC1=Nc1ccccc1,i,i,i,nt,i,i
